Assay results from PubChem BioAssay AID1159580 (chemical genetic matrix, 2015).
Where “and” joins values, the source holds several entries; their conditions need not be identical. Equal values may be shown once. Among all 5,500 compounds or so, about 2,000 (36%) were called active. Inconclusive results (about 18%) are left out. No stated cut-off is given here; in the data, active means normalized growth mostly below about 0.91 (no sharp cut-off); inconclusive means no clear call, values can overlap the other calls; inactive means mostly above about 0.92. This is one part of the list. Where a structure was tested more than once in an assay, its records may differ in their call.

Experiment: chemical genetic growth profiling, strain panel (AID 1159580);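 further: tested at 20 µM; growth read once vehicle control cultures reached saturation at 30 °C; 1 = growth at the plate median or of vehicle wells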
Details: growth OD

Measured: normalized growth

C/C=C/CC(C)C(O)C1C(=O)NC(CC)C(=O)N(C)CC(=O)N(C)C(CC(C)C)C(=O)NC(C(C)C)C(=O)N(C)C(CC(C)C)C(=O)NC(C)C(=O)NC(C)C(=O)N(C)C(CC(C)C)C(=O)N(C)C(CC(C)C)C(=O)N(C)C(C(C)C)C(=O)N1C (stereo unspecified)
active: S. cerevisiae deletion strains, locus YKR001C, strain vps1, stronger effect = lower value 0.619 | S. cerevisiae deletion strains, locus YLR039C, strain RIC1, stronger effect = lower value 0.621 | S. cerevisiae deletion strains, locus YLR262C, strain YPT6 (second series), stronger effect = lower value 0.573 | S. cerevisiae deletion strains, locus YLR262C, strain YPT6, stronger effect = lower value 0.509 | S. cerevisiae deletion strains, locus YLR342W, strain FKS1 (second series), stronger effect = lower value 0.173 | S. cerevisiae deletion strains, locus YLR342W, strain FKS1, stronger effect = lower value 0.247 | S. cerevisiae deletion strains, locus YMR231W, strain pep5, stronger effect = lower value 0.404
0.292 (active) and 1.01 (inactive): S. cerevisiae deletion strains, locus YMR307W, strain GAS1, stronger effect = lower value
inactive: S. cerevisiae deletion strains, locus YJR075W, strain HOC1, stronger effect = lower value 0.978 | S. cerevisiae deletion strains, locus YKL009W, strain mrt4, stronger effect = lower value 1.01 | S. cerevisiae deletion strains, locus YKL068W, stronger effect = lower value 1 | S. cerevisiae deletion strains, locus YKL085W, strain MDH1 (second series), stronger effect = lower value 0.984 | S. cerevisiae deletion strains, locus YKL085W, strain MDH1, stronger effect = lower value 0.984 | S. cerevisiae deletion strains, locus YKL160W, strain elf1, stronger effect = lower value 1.04 | S. cerevisiae deletion strains, locus YKL190W, strain CNB1, stronger effect = lower value 0.999 | S. cerevisiae deletion strains, locus YKR026C, strain gcn3, stronger effect = lower value 1.01 | S. cerevisiae deletion strains, locus YKR091W, strain srl3, stronger effect = lower value 1.02 | S. cerevisiae deletion strains, locus YLL001W, strain dnm1, stronger effect = lower value 1.02 | S. cerevisiae deletion strains, locus YLL026W, stronger effect = lower value 1.01 | S. cerevisiae deletion strains, locus YLL041C, strain sdh2, stronger effect = lower value 1.02 | S. cerevisiae deletion strains, locus YLR027C, strain aat2, stronger effect = lower value 1.02 | S. cerevisiae deletion strains, locus YLR058C, strain SHM2, stronger effect = lower value 1.01 | S. cerevisiae deletion strains, locus YLR102C, strain apc9, stronger effect = lower value 1.01 | S. cerevisiae deletion strains, locus YLR113W, strain HOG1, stronger effect = lower value 0.986 | S. cerevisiae deletion strains, locus YLR221C, strain rsa3, stronger effect = lower value 1.02 | S. cerevisiae deletion strains, locus YLR258W, strain gsy2, stronger effect = lower value 1.01 | S. cerevisiae deletion strains, locus YLR268W, strain sec22, stronger effect = lower value 1.01 | S. cerevisiae deletion strains, locus YLR320W, strain mms22, stronger effect = lower value 1.01 | S. cerevisiae deletion strains, locus YLR330W, strain CHS5, stronger effect = lower value 1.01 | S. cerevisiae deletion strains, locus YLR357W, strain rsc2, stronger effect = lower value 0.978 | S. cerevisiae deletion strains, locus YLR370C, strain arc18, stronger effect = lower value 1.01 | S. cerevisiae deletion strains, locus YLR371W, strain rom2, stronger effect = lower value 1.03 | S. cerevisiae deletion strains, locus YLR384C, strain iki3, stronger effect = lower value 1.01 | S. cerevisiae deletion strains, locus YLR418C, strain cdc73, stronger effect = lower value 0.925 | S. cerevisiae deletion strains, locus YML016C, strain PPZ1, stronger effect = lower value 1.02 | S. cerevisiae deletion strains, locus YML032C, strain rad52, stronger effect = lower value 1.04 | S. cerevisiae deletion strains, locus YML120C, strain ndi1, stronger effect = lower value 1.02 | S. cerevisiae deletion strains, locus YML124C, strain tub3, stronger effect = lower value 1.03 | S. cerevisiae deletion strains, locus YMR058W, strain fet3, stronger effect = lower value 1.02 | S. cerevisiae deletion strains, locus YMR078C, strain ctf18, stronger effect = lower value 1.01 | S. cerevisiae deletion strains, locus YMR125W, strain sto1, stronger effect = lower value 0.915 | S. cerevisiae deletion strains, locus YMR129W, stronger effect = lower value 1.01 | S. cerevisiae deletion strains, locus YMR205C, strain PFK2, stronger effect = lower value 0.978 | S. cerevisiae deletion strains, locus YMR223W, strain ubp8, stronger effect = lower value 1.04 | S. cerevisiae deletion strains, locus YMR263W, strain SAP30, stronger effect = lower value 0.99 | S. cerevisiae deletion strains, locus YNL067W, strain RPL9B, stronger effect = lower value 0.97 | S. cerevisiae deletion strains, locus YNL071W, strain lat1, stronger effect = lower value 1.03 | S. cerevisiae deletion strains, locus YNL128W, strain TEP1, stronger effect = lower value 0.948 | S. cerevisiae deletion strains, locus YNL153C, strain GIM3, stronger effect = lower value 0.97 | S. cerevisiae deletion strains, locus YNL175C, strain NOP13, stronger effect = lower value 0.963 | S. cerevisiae deletion strains, locus YNL183C, strain NPR1, stronger effect = lower value 0.955 | S. cerevisiae deletion strains, locus YNL197C, strain WHI3, stronger effect = lower value 0.955 | S. cerevisiae deletion strains, locus YNL209W, strain ssb2, stronger effect = lower value 1.01 | S. cerevisiae deletion strains, locus YNL224C, strain SQS1, stronger effect = lower value 0.966 | S. cerevisiae deletion strains, locus YNL233W, strain BNI4, stronger effect = lower value 0.986 | S. cerevisiae deletion strains, locus YNL248C, strain rpa49, stronger effect = lower value 1.02 | S. cerevisiae deletion strains, locus YNL250W, strain rad50, stronger effect = lower value 1.01 | S. cerevisiae deletion strains, locus YNL271C, strain bni1, stronger effect = lower value 1.01 | S. cerevisiae deletion strains, locus YNL298W, strain CLA4, stronger effect = lower value 0.987 | S. cerevisiae deletion strains, locus YNL307C, strain MCK1, stronger effect = lower value 1.04 | S. cerevisiae deletion strains, locus YNL322C, strain KRE1 (second series), stronger effect = lower value 1.01 | S. cerevisiae deletion strains, locus YNL322C, strain KRE1, stronger effect = lower value 1.03 and 1 | S. cerevisiae deletion strains, locus YNR049C, strain mso1, stronger effect = lower value 1.02 | S. cerevisiae deletion strains, locus YNR052C, strain pop2, stronger effect = lower value 1.04 | S. cerevisiae deletion strains, locus YOL006C, strain TOP1, stronger effect = lower value 0.83 | S. cerevisiae deletion strains, locus YOL012C, strain htz1 1.73 | S. cerevisiae deletion strains, locus YOL147C, strain pex11, stronger effect = lower value 1.02 | S. cerevisiae deletion strains, locus YOR001W, strain rrp6, stronger effect = lower value 1.03 | S. cerevisiae deletion strains, locus YOR061W, strain CKA2, stronger effect = lower value 0.967 | S. cerevisiae deletion strains, locus YOR069W, strain VPS5, stronger effect = lower value 1.02 | S. cerevisiae deletion strains, locus YOR070C, strain gyp1, stronger effect = lower value 1.01 | S. cerevisiae deletion strains, locus YOR080W, strain dia2, stronger effect = lower value 1 | S. cerevisiae deletion strains, locus YOR083W, strain WHI5 (second series), stronger effect = lower value 0.869 | S. cerevisiae deletion strains, locus YOR083W, strain WHI5, stronger effect = lower value 1.02 | S. cerevisiae deletion strains, locus YOR106W, strain vam3, stronger effect = lower value 0.975 | S. cerevisiae deletion strains, locus YOR136W, strain idh2, stronger effect = lower value 1.03 | S. cerevisiae deletion strains, locus YOR144C, strain elg1, stronger effect = lower value 1.02 | S. cerevisiae deletion strains, locus YOR184W, strain ser1, stronger effect = lower value 1.03 | S. cerevisiae deletion strains, locus YOR231W, strain MKK1, stronger effect = lower value 0.975 | S. cerevisiae deletion strains, locus YOR265W, strain rbl2, stronger effect = lower value 1.02 | S. cerevisiae deletion strains, locus YOR270C, strain vph1, stronger effect = lower value 0.895 | S. cerevisiae deletion strains, locus YOR290C, strain snf2, stronger effect = lower value 0.995 | S. cerevisiae deletion strains, locus YOR316C, strain cot1, stronger effect = lower value 1.01 | S. cerevisiae deletion strains, locus YPL051W, strain arl3, stronger effect = lower value 1.02 | S. cerevisiae deletion strains, locus YPL055C, strain LGE1, stronger effect = lower value 0.949 | S. cerevisiae deletion strains, locus YPL078C, strain atp4, stronger effect = lower value 1.02 | S. cerevisiae deletion strains, locus YPL106C, strain sse1, stronger effect = lower value 0.944 | S. cerevisiae deletion strains, locus YPL240C, strain hsp82, stronger effect = lower value 1.02 | S. cerevisiae deletion strains, locus YPL241C, strain CIN2, stronger effect = lower value 1.01 and 0.975 | S. cerevisiae deletion strains, locus YPL256C, strain CLN2, stronger effect = lower value 1.02 | S. cerevisiae deletion strains, locus YPR119W, strain clb2, stronger effect = lower value 1.02 | S. cerevisiae deletion strains, locus YPR141C, strain kar3, stronger effect = lower value 1 | S. cerevisiae deletion strains, locus YPR163C, strain tif3, stronger effect = lower value 1.02 | S. cerevisiae deletion strains, locus YPR167C, strain met16, stronger effect = lower value 1.02 | S. cerevisiae deletion strains, strain wtn01, stronger effect = lower value 1.02 | S. cerevisiae strains, strain wild type, stronger effect = lower value 1
